G9a inh = qHTS Assay for Inhibitors of Histone Lysine Methyltransferase G9a; Histone-lysine N-methyltransferase EHMT2 (Homo sapiens), Q96KQ7; G9a H3K9 monomethylation, AlphaScreen, 2 h; Potency, µM (top dose mostly 102 µM), without a hit: top-dose activity, negative = inhibition, usual class: inhibitors; 350,000 compounds, 8.8% hits; AID 504332, 2011; note: potency is the fitted concentration of half-maximal effect; % is set by controls: 0 for no effect and ±100 for the full control effect; nearly all actives have a fitted effect of over 75% in size
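G9a (20 nM) preincubated 15 min RT with compounds, then 500 nM biotinylated H3K9 peptide and 20 uM SAM added; 2 h RT reaction. Monomethyl-H3K9 product detected by AlphaScreen with anti-H3K9me1 antibody, streptavidin donor and anti-rabbit IgG acceptor beads.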
Six1-Eya2 inh = qHTS Assay for Inhibitors of the Six1/Eya2 Interaction; Homeobox protein SIX1 (Homo sapiens) + Protein phosphatase EYA2 (Homo sapiens), …; AlphaScreen GST-Six1/His-Eya2 binding, biochemical; hits give low values; activity change, % (concentration not given with the values); 360,000 compounds, 0.56% hits; AID 651725, 2012; in the data active = activity change below about -65%; inconclusive = mostly about -30% to -63%; note: % is set by controls: 0 for no effect and ±100 for the full control effect
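Compounds are tested against tagged Six1 and Eya2 proteins bridged by glutathione donor and nickel acceptor beads; after a one-hour incubation at 37 °C without light, AlphaScreen emission is recorded.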
HP1b binding inh = HTS for Inhibitors of HP1-beta Chromodomain Interactions with Methylated Histone Tails. AlphaScreen HP1-beta / biotin-H3K9me3 peptide binding. 390,000 compounds, 0.56% hits. Chromobox protein homolog 1 (Homo sapiens), P83916. Potency, µM (top dose mostly 114 µM), without a hit: at the top dose activity change, negative = inhibition, actives largely listed as inhibitors; note: potency is the fitted concentration of half-maximal effect; nearly all actives have a fitted effect of over 70% in size
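AlphaScreen: HP1-beta (50 nM) preformed 30 min with biotin-H3(1-18)K9me3 peptide (50 nM) in PBS pH 7.4, 0.01% Tween-20. Compound added for 30 min at RT, then streptavidin donor/nickel chelate acceptor beads (10 ug/mL) for 30 min.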
BAZ2B block = qHTS Assay for Inhibitors of BAZ2B | Bromodomain adjacent to zinc finger domain protein 2B (Homo sapiens), Q9UIF8 | AlphaScreen BAZ2B-H3K14Ac peptide displacement | Potency, µM (titrated, usually from 114 µM), for the others: at the top dose activity change, negative = inhibition, actives largely listed as inhibitors | 360,000 compounds, 4.4% hits | AID 504333, 2011; note: potency is the fitted concentration of half-maximal effect; % is set by controls: 0 for no effect and ±100 for the full control effect; nearly all actives have a fitted effect of over 60% in size
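Multi-concentration screen (max 110 uM) measuring displacement of acetylated histone H3 peptide from BAZ2B by AlphaScreen, using 50 nM protein, 50 nM peptide and 10 ug/mL streptavidin donor plus Ni-chelate acceptor beads.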
JMJD2A Tudor = qHTS Assay for Inhibitors of JMJD2A-Tudor Domain; AlphaScreen JMJD2A-Tudor / H3K4me3 peptide binding; Potency, µM (doses to about 114 µM), inactives show at the top dose activity change, negative = inhibition, most hits filed as inhibitors; 390,000 compounds, 4.4% hits; AID 504339, 2011; note: potency is the fitted concentration of half-maximal effect; % is set by controls: 0 for no effect and ±100 for the full control effect; nearly all actives have a fitted effect of over 50% in size
CtBP-E1A inh = qHTS Assay for Inhibitors of the CtBP/E1A Interaction; activity change, % (concentration not given with the values); 340,000 compounds, 0.49% hits; AlphaScreen GST-E1A/His-CtBP binding, 1536-well; hits give low values; AID 651724, 2012; in the data active = activity change below about -65%; inconclusive = mostly about -30% to -63%; note: % is set by controls: 0 for no effect and ±100 for the full control effect
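In 5 uL wells, 23 nL compound meets equimolar GST-E1A and His-CtBP (5X stock 125 nM each) for 2 h, 37 °C. Beads (5X, 50 ug/mL) then 1 h, 37 °C, dark.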
* hit, by the source's call; ? = inconclusive; . = no result given; ! = repeats disagree; [ ] = remark or other dose. Compounds with a hit are over-represented: about 10% of the library has one in this group of screens. Unless noted, calls come from the whole dose curve; as a rule, active = well fitted inhibition curve with a large enough effect; inconclusive = small, poorly fitted or top-dose-only effect; inactive = no such curve, though single readings can be large or run the other way.

SMILES	G9a inh	Six1-Eya2 inh	HP1b binding inh	BAZ2B block	JMJD2A Tudor	CtBP-E1A inh
COc1cccc(C2=Nn3c(nnc3-c3ccc(OC)cc3OC)SC2)c1	.	.	.	.	-20%	.
Cc1ccc2c(c1)c1c3n2CCN(C(=O)CCl)C3CCC1 (stereo not given)	?	-7	-7%	56µM*	?	4
CC(C)Cn1c(=O)c2ccccc2n2c(CCC(=O)NCc3ccccc3Cl)nnc12	-1%[59 µM]	.	45%	-3%	7%	.
Cc1ccc(NC(=O)CN(C)CC(=O)Nc2ccc(F)c(Cl)c2)cc1	32µM*	8	?	50µM*	14µM*	5
Clc1ccc(SCCn2ccnc2)cc1	32µM*	2	?	56µM*	3.5µM*	-6
CC1(C(=O)NNC(=O)c2ccc(=O)oc2)CC1Br (stereo not given)	50µM*	-17	2%	-1%	-25%	-14
O=C(CNCc1ccccc1Cl)Nc1cc(S(=O)(=O)N2CCOCC2)ccc1Cl	.	1	?	.	7.9µM*	-6
COc1ccc(-n2nc(C(=O)NCC(=O)NCCCN3CCCCCC3)c3ccccc3c2=O)cc1Cl	25µM*	-2	26%	-2%	-17%	-4
CCN(CC)c1ccc(/C=N/NC(=O)c2ccccn2)cc1	11%[59 µM]	-2	46%	-12%	-20%	-5
CN(C)c1ccc(CNC(=O)C2Cc3c(-c4ccccc4Oc4ccccc4)ccnc3O2)cc1 (stereo not given)	.	-66*	.	.	.	?
COc1ccc(S(=O)(=O)N2CCCCCC2)cc1C(=O)NCc1ccc(C)cc1	-2%[12.7 µM]	7	23%	-4%	-5%	.
O=C(Nc1ccc(C(=O)O)cc1)/C(=C\c1ccc([N+](=O)[O-])cc1)NC(=O)c1ccco1	.	4	.	.	.	7
O=C(NCC(c1ccco1)N1CCc2ccccc2C1)C(=O)Nc1ccccc1F (stereo not given)	9%	-9	23%	6%	-7%	4
COc1ccc(OC)c(-c2csc(NC(=O)CN3C(=O)C4CCCCC4C3=O)n2)c1 (stereo not given)	50µM*	12	?	?	?	2
Cc1c(CNCCc2ccc(S(N)(=O)=O)cc2)c(C(=O)O)c(C)n1Cc1ccc(Cl)cc1	-3%[59 µM]	.	25%	-12%	-15%	.
O=C1CCN(C(=O)c2cccs2)c2ccccc21	1%	1	21%[57 µM]	4%	1%	-1
Cc1cccc(Nc2nnc(SCC(=O)NC3CCCc4ccccc43)s2)c1 (stereo not given)	?	-18	12%	-9%	-9%	-5
O=C(O)c1ccccc1N=Nc1ccc(O)cc1	.	-1	23%	.	?	0
CCCc1nc(NCc2ccccc2)c(C#N)c2c1CCCC2	97%	7	117%	41%	22%	2
CC(C)(C)N1C(=O)c2ccc(C(=O)O)cc2C1=O	55%[59 µM]	5	27%	1%	-5%	7
Cc1cccc(C)c1OCCCCN1CCNCC1	25µM*	-2	-9%	?	6.3µM*	-1
COC(=O)/C(=C\C(=O)c1ccc([N+](=O)[O-])cc1)Nc1ccc(OC)cc1	.	?	11µM*	5.6µM*	18µM*	?
CC(C)c1ccc(/C=C2\SC(=S)N(CCC(=O)N3CCCCC3CCO)C2=O)cc1 (stereo not given)	45µM*	-13	-38%[57 µM]	?	13µM*	.
O=C(CN1C(=O)/C(=C/c2ccco2)SC1=S)Nc1ccc(O)c(C(=O)O)c1	25µM*	-4	41%	45µM*	?	.

High-throughput results: PubChem, National Center for Advancing Translational Sciences (NCATS)
